# The list is not random: actives were taken first. Their share in the collection is about 3.6%.
# Sm TGR block: S. mansoni TGR enzyme inhibition | actives 3% (n = 360,000) | Q962Y6 | Potency, µM (series often up to 114 µM), inactives show top-dose activity change, negative = inhibition, actives largely listed as inhibitors | purified TGR, DTNB reduction, TNB absorbance 405 nm; also: nearly all actives have a fitted effect of over 60% in size
#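 Kinetic colorimetric format: TGR-catalysed, NADPH-driven DTNB reduction monitored via TNB absorbance. Enzyme dispensed at 20 nM; compound exposure 15 min at room temperature before reaction start.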
# Giardia FBPA inh: Giardia lamblia aldolase inhibition; Potency, µM (titrated, usually from 59.6 µM), inactives show top-dose activity, negative = inhibition, hits mostly inhibitors; purified Giardia FBPA; actives 0.71% (n = 290,000); AID 2451; A8B2U2; also: nearly all actives have a fitted effect of over 55% in size
# Target sequence (A8B2U2 whole entry, looked up): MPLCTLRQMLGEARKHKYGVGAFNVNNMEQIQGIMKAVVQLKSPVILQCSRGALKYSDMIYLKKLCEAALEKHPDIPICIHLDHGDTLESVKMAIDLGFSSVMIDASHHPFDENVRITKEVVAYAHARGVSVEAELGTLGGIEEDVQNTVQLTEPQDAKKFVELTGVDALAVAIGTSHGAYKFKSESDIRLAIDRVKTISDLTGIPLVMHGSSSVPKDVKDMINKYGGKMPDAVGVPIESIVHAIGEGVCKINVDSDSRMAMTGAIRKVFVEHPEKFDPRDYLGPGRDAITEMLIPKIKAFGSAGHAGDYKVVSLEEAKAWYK
#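 40 nM FBPA preincubated 10 min at RT with compound (up to 57.5 uM final), then substrate plus GAPDH/TPI/NAD/arsenate coupling and diaphorase/resazurin added. Fluorescence read after 20 min at RT, 525/598 nm.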
# AmpC no deterg: AmpC beta-lactamase inhibition without detergent | AID 485341 | Potency, µM (doses to about 57.1 µM), without a hit: at the top dose activity change, negative = inhibition, usual class: inhibitors | P00811 | AmpC nitrocefin hydrolysis, absorbance 480 nm, 0.0001% Triton | actives 0.52% (n = 330,000);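 also: plate controls were no compound for no effect and no enzyme for full effect; nearly all actives have a fitted effect of over 20% in size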
#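 AmpC (5.3 nM in the dispensed reagent) in 20 mM phosphate pH 7.0 with 0.01% (detergent screen) or 0.0001% Triton X-100 was preincubated with compounds for 15 min at room temperature. Nitrocefin was then added from an 800 uM solution, and hydrolysis was followed at 480 nm.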
# AmpC inh detg: AmpC beta-lactamase inhibition with detergent present. AmpC hydrolysis of nitrocefin, absorbance 480 nm, 0.01% Triton. Potency, µM (series often up to 114 µM), inactives show at the highest dose activity change, negative = inhibition, most hits filed as inhibitors. actives 0.041% (n = 370,000). AID 485294;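 also: 0% = no-compound wells and -100% = no-enzyme wells; nearly all actives have a fitted effect of over 25% in size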
#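 AmpC (5.3 nM in the dispensed reagent) in 20 mM phosphate pH 7.0 with 0.01% (detergent screen) or 0.0001% Triton X-100 was preincubated with compounds for 15 min at room temperature. Nitrocefin was then added from an 800 uM solution, and hydrolysis was followed at 480 nm.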
# An asterisk follows results filed as active; ? = inconclusive; . = no result shown; [ ] = dose if it differs, or a comment. Calls follow the shape of the dose curve; as a rule, active = well fitted curve in the direction sought with a large enough effect; inconclusive = small, poorly fitted or top-dose-only effect, or another doubt; inactive = no such curve, though single readings can be large; an effect the other way counts as inactive or inconclusive. Unless noted, % is scaled to controls: 0 for no effect and ±100 for the full control effect; potency is read from the fitted curve at half-maximal effect.
SMILES,Sm TGR block,Giardia FBPA inh,AmpC no deterg,AmpC inh detg
O=C(N/N=C/c1c(O)n(CCc2ccccc2)c(=O)[nH]c1=O)c1ccccc1O,-36%,?,-57%,1%
Cc1ccc(-c2csc(NC(=O)c3ccc(-c4ccccc4)cc3)n2)o1,10µM*,-10%,-21%,-13%
O=S(=O)(c1cccc(S(=O)(=O)N2CCOCC2)c1)N1CCCCC1,5%,7%,6%,?
O=C(Nc1ccc2nn(-c3ccccc3)nc2c1)c1ccc(-c2cccc(Cl)c2)o1,8.9µM*,.,.,15%
COC(=O)c1ccc(NC(=O)c2nc(S(=O)(=O)Cc3cccc(C)c3)ncc2Cl)cc1,6.3µM*,-5%,-31%,-19%
O=S(=O)(NN1CCOCC1)c1cc(Cl)cc(Cl)c1O,1%,-5%,-29%,-20%
COC(=O)c1ccc(NC(=O)CCN2CCOCC2)cc1,19%,1%,-7%,3%
C=CCN1C(=O)/C(=c2\sc3nc(=O)c(Cc4ccc(OC)c(OC)c4)nn3c2=O)c2ccccc21,0.63µM*,-26%,-36%,-6%
COc1cccc(/C=N/NC(=O)c2ccc(-n3cnnn3)cc2)c1,-3%,.,-19%,-19%
COc1ccccc1/C=C/C(=O)c1ccccc1,?,-11%,-27%,-5%
O=C(NCc1cccnc1)C1CCC(CNS(=O)(=O)c2cccc3nsnc23)CC1 (stereo unspecified),7%,5%,0%,-8%
COc1ccc(CNC(=O)CCc2c(C)nc3c(c2C)c(=O)n(C)c(=O)n3C)cc1,-8%,.,.,-9%
C=CCN1C(=O)/C(=c2\sc3nc(=O)c(Cc4ccccc4)nn3c2=O)c2ccccc21,1.4µM*,-13%,?,-2%
COc1cc(OC)nc(-n2ncc(Br)c(Br)c2=O)n1,1.8µM*,5%,-22%,-5%
O=S(=O)(/N=C(/Sc1ccccc1)c1ccccc1)c1ccccc1,1.8µM*,8%,-12%,0%
Cc1ccc(NC(=O)CCS(=O)(=O)c2cccc3nonc23)c(Br)c1,32µM*,-1%,-29%,-4%
CCN(CC)CCNc1cc(C)nc2c1C(=O)C(=O)C=C2N1CCCCC1,2%[57.1 µM],2µM*,2%,0%
O=C(Nc1ccc(F)cc1)C1=CC(=O)N2CCN=C2S1,?,-9%,-38%,0%
Cc1c(NC(=O)C(C)OC(=O)/C=C/c2ccco2)c(=O)n(-c2ccccc2)n1C (stereo unspecified),45µM*,5%,-5%,2%
Fc1ccc2c(c1)[C@H]1OCC[C@H]1[C@@H](c1ccco1)N2,-25%,4%,-7%,4%
O=C(NN1C(=O)c2ccccc2NC1c1ccc([N+](=O)[O-])o1)c1ccc(Br)cc1 (stereo unspecified),?,-10%,-41%,-15%
O=C(CSc1n[nH]c(-c2ccncc2)n1)c1ccccc1,4%,6%,0.4µM*,3%
CCOC(=O)c1sc(/S(C)=N\S(=O)(=O)c2cccc(Cl)c2)c2c1CCC=C2 (stereo unspecified),2.8µM*,?,17%,-3%
CC(C)CCNC(=O)c1cc(-c2ccco2)nc2ccccc12,40µM*,-1%,62%,0%
O=C(COC(=O)c1cc(-c2cccs2)nc2ccccc12)NCc1ccco1,40µM*,-8%,-15%,-3%
SMILES,Sm TGR block,Giardia FBPA inh,AmpC no deterg,AmpC inh detg
O=C(Nc1ccccc1)c1nsnc1C(=O)Nc1ccccc1,1%,1%,-19%,-5%
COc1cc(/C=C/CN2CCC(Oc3ccc(C(=O)N4CCCC4)cc3)CC2)ccc1O,18µM*,-6%,278%,?
CCCSc1nc(O)c(C2OC(=O)c3c2ccc(OC)c3OC)c(=O)n1-c1ccccc1 (stereo unspecified),11µM*,21%,-21%,?
Fc1ccc(-c2ncc3ccccn23)cc1,-14%,-10%,-4%,2%
O=C(NC1CCCC1)C(c1ccncc1)N(Cc1ccco1)C(=O)c1ccc(-c2ccccc2)[nH]1 (stereo unspecified),28µM*,-6%,34%,6%
COc1ccc(N/C(=C/[N+](=O)[O-])SC)cc1,?,2%,-17%,2%
CCN(c1cccc(C)c1)S(=O)(=O)c1nnc(NC(=O)c2ccccc2Cl)s1,79µM*,.,.,7%
CCCCOc1ccc(C2c3c(oc4ccccc4c3=O)C(=O)N2c2nc(C)c(C(=O)OCC)s2)cc1OC (stereo unspecified),1%,.,.,21%
COc1ccccc1NC(=O)Nc1nc(CC(=O)N2CCN(c3ccccc3OC)CC2)cs1,3%,.,185%,?
O=C(NCC1CCCO1)c1ccc(-c2cccc(C(F)(F)F)c2)o1 (stereo unspecified),-33%,.,36%,1%
Cc1cc(NC(=O)CCl)nn1C,28µM*,1%,-16%,-5%
NCC(=O)N[C@@H](CCCN=C(N)N)C(=O)NCC(=O)N[C@@H](CCC(=O)O)C(=O)N[C@@H](CO)C(=O)O,.,3%,.,.
Cc1ccc(NC(=O)Cn2nc(-c3ccncc3)ccc2=O)cc1Cl,?,.,.,-9%
COC(=O)c1c(OC)cc2c(c1C)Oc1c(Cl)c(O)c(Cl)c(C)c1C(=O)O2,.,18%,.,.
COc1ccccc1N1CCN(S(=O)(=O)CCNC(=O)c2ccccc2Br)CC1,2%,-3%,48%,?
COc1ccc(NC(=O)c2ccc(=O)[nH]c2)cc1S(=O)(=O)N1CCOCC1,-5%,.,-13%,0%
Cc1nn(CC(=O)Nc2ccc3c(c2)CCC3)c(C)c1[N+](=O)[O-],-9%,.,-22%,-7%
Cc1c(O)c(=O)n(-c2ccccc2)n1C,11µM*,-9%[21.7 µM],-5%,7%
O=C(c1ccc2nc(-c3ccco3)c(-c3ccco3)nc2c1)N1CCN(c2ccccc2)CC1,35µM*,?,95%,?
O=C(CC(Nc1ccccc1)C(=O)O)c1ccccc1 (stereo unspecified),2.2µM*,-12%,-27%,?
CN1CCc2nc(SCC(=O)Nc3cccc(F)c3)c(C#N)c(-c3cccs3)c2C1,20µM*,-25%,-11%,-18%
O=C1CC(c2ccc(O)c(O)c2)Oc2cc(O)cc(O)c21 (stereo unspecified),40µM*,-19%,-36%,1%
CC(=O)NS(=O)(=O)c1ccc(NC(=O)/C=C/c2ccco2)cc1,3.5µM*,30%,-15%,-5%
O=C1NC(c2ccccc2)Nc2c1sc(=S)n2-c1ccccc1 (stereo unspecified),-8%,1%,-31%,-5%
c1ccc(-c2noc(-c3cccnc3NCc3ccco3)n2)cc1,3%,.,.,7%
CC1(C)CC(=O)C2=C(C1)OC(N)=C(C#N)C2c1ccccc1 (stereo unspecified),0%,2%,-10%,?
CC(C)(C)OC(=O)N[C@@H](Cc1ccccc1)c1nnc(S(=O)(=O)Cc2cccc(F)c2)o1,0.4µM*,-4%,-56%,25µM*
O=C1CNC(=S)N1CCc1ccc(O)c(O)c1,1.8µM*,?,-32%,8%

# High-throughput results deposited in PubChem BioAssay by National Center for Advancing Translational Sciences (NCATS).
